According to PubChem BioAssay (NCATS):
Records with an inconclusive call do not appear. Unmarked numbers belong to inactive results. The source made the active and inactive calls. Calls come from the whole dose curve; as a rule, active = well fitted inhibition curve with a large enough effect; inconclusive = small, poorly fitted or top-dose-only effect; inactive = flat fitted curve, though single readings scatter. Where a SMILES comes first, the peptide text is derived from it. [ ]: non-standard residue; d: D form. pGlu = O=C1CC[C@@H](C(=O)O)N1; Thz = O=C(O)[C@@H]1CSCN1

What follows are compounds tested on CP291 (assay: qHTS profiling for inhibitors of Plasmodium falciparum proliferation (AID 504749; note: nearly all actives have a fitted effect of over 60% in size;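 for activity, negative = inhibition: 0% = DMSO vehicle and full inhibition = artemisinin control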)). Conditions: P. falciparum in erythrocytes, SYBR Green DNA, 72 h; series mostly up to 28.7 µM; activity, negative = inhibition: at the top concentration.
How it was run: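 Each compound contacts P. falciparum-infected red blood cells for 72 h at 37 C; lysis buffer (Tris, EDTA, saponin, Triton X, SYBR Green I) is added and fluorescence measured next morning; values normalized to controls.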
Potency is the fitted concentration of half-maximal effect.

| SMILES | activity, negative = inhibition | Potency |
| --- | --- | --- |
| O=C1CC[C@@H](C(=O)N2CSC[C@H]2C(=O)O)N1 ([pGlu]-[Thz]-OH) | -3.53% | – |
| Cc1c(Nc2ncccc2C(=O)O)cccc1C(F)(F)F | 8.91% [at 12.8 µM] | – |
| O=C(O)c1ccccc1Nc1cccc(C(F)(F)F)c1 | -0.768% | – |
| CC(C(=O)O)c1ccc2c(c1)[nH]c1ccc(Cl)cc12 (centres undefined) | -5.45% | – |
| CC1(C)C[C@@H]1C(=O)N/C(=C\CCCCSC[C@H](N)C(=O)O)C(=O)O | -3.14% | – |
| Cc1cc(O)c2ccccc2c1O | -15.1% | – |
| Nc1ccc(C(=O)O)c(O)c1 | -15.2% | – |
| C=C(Nc1ccc(OCC)cc1)Nc1ccc(OCC)cc1 | – | inactive |
| CCCCC[C@H](O)/C=C/[C@@H]1[C@@H](C/C=C\CCCC(=O)O)[C@@H](O)C[C@H]1O | -0.856% | – |
| [O-][n+]1ccccc1SSc1cccc[n+]1[O-] | – | 1.2 µM (active) |
| CCCCCCCCCCCCCCCC(=O)OC(C)C | -5.53% | – |
| Clc1ccccc1-c1nc(-c2ccncc2)no1 | 8.61% | – |
| CN1[C@@H]2CC[C@H]1CC(OC(=O)C(CO)c1ccccc1)C2 (some centres undefined) | -5.42% | – |
| COc1ccc(-c2cc(=S)ss2)cc1 | -22.2% | – |
| O=C(O)[C@H](CC(=O)N1C[C@H]2CCCC[C@H]2C1)Cc1ccccc1 | -1.98% | – |
| Cc1ccccc1CNc1ncnc2c1ncn2C1OC(CO)C(O)C1O (centres undefined) | 1.15% | – |
| C#C[C@]1(O)CC[C@H]2[C@@H]3CCc4cc(O)ccc4[C@H]3CC[C@@]21C | -12.1% | – |

| SMILES | activity, negative = inhibition | Potency |
| --- | --- | --- |
| COc1cc(/C=C/C(=O)N2CCN(CC(=O)N3CCCC3)CC2)cc(OC)c1OC | -8.01% | – |
| Cc1ccc(O)c(-n2nc3ccccc3n2)c1 | -0.76% | – |
| O=C(O)COc1ccc(C(=O)c2cccs2)c(Cl)c1Cl | – | inactive |
| Cc1ccc(C(=O)c2ccc(CC(=O)O)n2C)cc1 | -3.27% [at 12.8 µM] | – |
| CCCOC(=O)c1ccc(O)cc1 | -3.03% | – |
| C=CC(N)CCC(=O)O (centres undefined) | -3.98% | – |
| C=CCCCCCCCCC(=O)O | 0.545% | – |
| COc1ccc(/C=C/C(=O)Nc2ccccc2C(=O)O)cc1OC | -2.28% | – |
| O=C(OCc1ccccc1)c1ccccc1 | 10.1% | – |
| c1ccc2sc(SN3CCOCC3)nc2c1 | -4.79% | – |
| CCCCCCCCCCCCCCCCCC(=O)O | 13.8% | – |
| COc1cc2c3cc1Oc1cc(ccc1O)C[C@@H]1c4c(cc(OC)c(O)c4Oc4ccc(cc4)C[C@@H]3N(C)CC2)CC[N+]1(C)C | -12.9% | – |
| O=C(Nc1ccc(C(=O)O)c(O)c1)c1ccccc1 | 4.27% | – |
| C=CCN1C(=O)C(CC(C)C)NC1=S (centres undefined) | – | inactive |
| CC1(C)S[C@@H]2[C@H](NC(=O)[C@H](NC(=O)N3CCN(S(C)(=O)=O)C3=O)c3ccccc3)C(=O)N2[C@H]1C(=O)O | 0.636% | – |
| O=C(O)Cc1ccc(-c2ccccc2)cc1 | -2.18% [at 12.8 µM] | – |
| CCOC(=O)c1ccccc1O | -9.85% | – |
